# Results as given in PMC5540273 (PLoS ONE, 2017).
# Legend:
# Settings in all cases: concentration: 1 μM,replicates: in singlicate; n = 1
# FGFR1 = system: FGFR1
# FGFR2 = system: FGFR2
# FGFR3 = system: FGFR3
# FGFR4 = system: FGFR4
# FGR = system: FGR
# FLT1 = system: FLT1
# FLT3-autoinhibited = system: FLT3-autoinhibited
# FLT3 = system: FLT3
# FLT4 = system: FLT4
# FRK = system: FRK
# FYN = system: FYN
# GAK = system: GAK
# GCN2(Kin.Dom.2,S808G) = system: T1, GCN2(Kin.Dom.2,S808G)
# T1 construct: gene EIF2AK4
# GRK1 = system: GRK1
# GRK2 = system: T2, GRK2
# T2 construct: gene ADRBK1
# GRK3 = system: T3, GRK3
# T3 construct: gene ADRBK2
# GRK4 = system: GRK4
# GRK7 = system: GRK7
# GSK3A = system: GSK3A
# GSK3B = system: GSK3B
# 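Also: KINOMEscan kinase panel screen.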
SMILES,%Inh (FGFR1),%Inh (FGFR2),%Inh (FGFR3),%Inh (FGFR4),%Inh (FGR),%Inh (FLT1),%Inh (FLT3-autoinhibited),%Inh (FLT3),%Inh (FLT4),%Inh (FRK),%Inh (FYN),%Inh (GAK),"%Inh (GCN2(Kin.Dom.2,S808G))",%Inh (GRK1),%Inh (GRK2),%Inh (GRK3),%Inh (GRK4),%Inh (GRK7),%Inh (GSK3A),%Inh (GSK3B)
CS(=O)(=O)Nc1ccc(-c2ccnc3[nH]ccc23)cc1 [GSK993273],29%,20%,4%,8%,16%,56%,10%,74%,28%,0%,0%,26%,0%,18%,0%,22%,71%,76%,0%,17%
Cn1ccc2ncnc(Oc3ccc(NC(=O)Nc4cnn(C(C)(C)C)c4)c(Cl)c3)c21,,14%,1%,0%,10%,97.4%,8%,99.2%,98.3%,70%,0%,0%,23%,18%,2%,6%,3%,0%,14%,0%
Cl.Cl.NC[C@H](CC1CCCCC1)NC(=O)c1ccc(-c2ccnc3[nH]ccc23)s1 [GSK1581428],26%,0%,6%,0%,25%,42%,26%,91.9%,13%,10%,17%,87%,0%,93.6%,55%,77%,91.9%,96.2%,0%,9%
Cc1nnc(-c2ccc3occ(-c4ccc(S(C)=O)cc4)c3n2)o1 (stereo not drawn),0%,0%,0%,0%,25%,0%,0%,0%,0%,0%,0%,5%,0%,0%,0%,0%,33%,0%,40%,0%
C[C@@H](Oc1cc(-n2cnc3ccc(-c4ccncc4)cc32)sc1C(N)=O)c1ccccc1Cl [GSK483724],11%,6%,29%,15%,27%,35%,6%,53%,37%,14%,44%,49%,0%,53%,7%,32%,21%,0%,76%,15%
NC(=O)c1ccc(-c2cc3ncnc(SCC(=O)O)c3s2)cc1,0%,0%,0%,0%,14%,4%,2%,20%,0%,0%,0%,45%,0%,30%,0%,0%,0%,0%,14%,0%
CSc1nccc(-c2c(-c3ccc(F)cc3)ncn2CCCN2CCOCC2)n1.Cl [SB-217146],0%,0%,0%,0%,0%,0%,0%,0%,0%,0%,0%,6%,0%,45%,0%,11%,10%,0%,0%,18%
CC(C)S(=O)(=O)N1CCN(Cc2ccc3c(c2)nc(NC(=O)c2ccsc2)n3C[C@H](O)c2ccccc2)CC1 [GW635815],12%,16%,0%,8%,74%,71%,90.4%,98%,0%,3%,73%,0%,10%,35%,0%,8%,7%,10%,2%,0%
